In PubChem BioAssay (EPA / NIEHS):
Active and inactive are the calls of the source. How the source made its calls: active means hit-call score of the fitted dose curve at least 0.9, where 1 is the maximum; inactive means score below 0.9.

Assay: APR_HepG2_MitoticArrest_1hr: Apredica 1-hour HepG2 Assay for Mitotic Arrest (AID 2282672)
Settings: high-content imaging, actives raise or lower the signal
Method: APR_HepG2_1hr is a cell-based, multiplexed-readout assay that uses HepG2, a human liver cell line, with measurements taken at 1 hour after chemical dosing in a 384-well plate.APR_HepG2_MitoticArrest_1hr is one of 10 assay component(s) measured or calculated from the APR_HepG2_1hr assay. It is designed to make measurements of cell phenotype, a form of morphology reporter, as detected with fluorescence intensity signals by HCS Fluorescent Imaging technology.Data from the assay component APR_HepG2_MitoticArrest_1hr was analyzed into 1 assay endpoint. This assay endpoint, APR_HepG2_MitoticArrest_1hr, was analyzed with bidirectional fitting relative to DMSO as the negative control and baseline of activity. Using a type of morphology reporter, measures of protein for gain or loss-of-signal activity can be used to understand the signaling at the pathway-level as they relate to the gene . Furthermore, this assay endpoint can be referred to as a primary readout, because this assay has produced multiple assay endpoints where this one serves a signaling function. To generalize the intended target to other relatable targets, this assay endpoint is annotated to the cell cycle intended target family, where the subfamily is arrest.
Cells were treated with dimethyl sulfoxide (DMSO) as a solvent control at a final concentration of 0.5% v/v or with compounds in DMSO with a resulting final DMSO concentration of 0.5% v/v. Compound treatment was done at concentrations of 0.39, 0.78, 1.56, 3.12, 6.24, 12.5, 25, 50, 100, and 200 uM in duplicate on each plate. Cells were treated with compounds for 1, 24, or 72 hr. Carbonyl […] m-chloro-phenylhydrazone (CCCP) and taxol were used as positive controls for mitochondrial function and cytoskeletal stability, respectively; DMSO served as the negative control for this experiment. Cells were fixed by the direct addition of 50 uL formaldehyde in Hank's Balanced Salt Solution (HBSS) to a final concentration of 3.7%. After incubation in the fixation medium for 30 min at room temperature (293-298 K), cells were rinsed twice with HBSS and treated with cell permeabilization buffer (16 uL of 0.5% Triton X-100) for 10 min at room temperature (293-298 K) before labeling. For mitochondrial membrane potential and mitochondrial measurements, pre-fixed cells were incubated with 50 uL of MitoTracker Red CMXRos (Invitrogen) at a concentration of 250 nM for 30 min before fixation. In the remaining cases, post-fixed cells were labeled by incubation with a multiplexed mixture of primary antibodies in HBSS for 60 min at room temperature (293-298 K) to detect immunoreactivity of c-Jun (1:500), phospho-histone H3 (1:100), phospho-histone H2A.x (1:200), p53 (1:400), alpha-tubulin (1:200) and Hoechst 33342 (2 ug/mL). Cells were labeled for multiplexed imaging on two separate plates: a) Hoechst 33342, MitoTracker Red, phospho-histone H3, and alpha-tubulin, and b) Hoechst 33342, phospho-histone H2A.x, and c-Jun. A final rinse with HBSS (50 uL) was performed before analysis. The primary and secondary antibodies for the proteins were phospho-histone H3 (rabbit anti-phospho-histone H3 and FITC-donkey anti-rabbit IgG), phospho-histone H2A.x (mouse anti-phospho-histone H2A.x and FITC-donkey anti-mouse IgG), c-Jun (rabbit anti-phospho-c-Jun and Cy3-donkey anti-rabbit IgG), p53 (sheep anti-p53 and Cy5-donkey anti-sheep IgG), alpha-tubulin (mouse anti-alpha-tubulin and Cy5-donkey anti-mouse IgG). These antibodies are available as the CellCiphr HepG2 assay kit (Millipore).Digital images of each well were captured using a Cellomics ArrayScan VTI (Thermo Scientific Cellomics) (0.8 NA objective, 0.63x optical coupler, and XF-93 filter set) at 20x magnification. The images were acquired using the autofocus feature of the ArrayScan instrument, which entails the following steps. First, the camera focuses on channel 1 (Hoechst 33342), where nuclei are identified. Second, a Z offset of 1 um is used for capturing mitochondria (MitoTracker Red). […]

SMILES	outcome	AC50
CN1CSC(=S)N(C)C1	inactive	–
CCOCN(C(=O)CCl)c1c(C)cccc1CC	inactive	–
Clc1ccccc1-c1nnc(-c2ccccc2Cl)nn1	inactive	–
COc1cc(OC)nc(NC(=O)NS(=O)(=O)c2cc(NC=O)ccc2C(=O)N(C)C)n1	inactive	–
O=C(O)CCCOc1ccc(Cl)cc1Cl	inactive	–
O=[N+]([O-])/N=C1\NCCN1Cc1ccc(Cl)nc1	inactive	–
CNC(=O)Oc1cccc(N=CN(C)C)c1	inactive	–
Cc1cc(C)nc(NC(=O)NS(=O)(=O)c2ccccc2C(=O)OC2COC2)n1	inactive	–
N#Cc1c(Cl)c(Cl)c(Cl)c(C#N)c1Cl	–	8.28 µM (active)
CCN(CC)C(=O)SCc1ccc(Cl)cc1	inactive	–
O=C(O)COc1ccc(Cl)cc1Cl	inactive	–
COc1nn(CSP(=S)(OC)OC)c(=O)s1	inactive	–
O=C1c2ccccc2C(=O)N1SC(Cl)(Cl)Cl	inactive	–
COC(=O)c1ccccc1CS(=O)(=O)NC(=O)Nc1nc(OC)cc(OC)n1	inactive	–
CC[C@H](C)[C@H]1O[C@]2(C=C[C@@H]1C)C[C@@H]1C[C@@H](C/C=C(\C)[C@@H](O[C@H]3C[C@H](OC)[C@@H](O[C@H]4C[C@H](OC)[C@@H](O)[C@H](C)O4)[C@H](C)O3)[C@@H](C)/C=C/C=C3\CO[C@@H]4[C@H](O)C(C)=C[C@@H](C(=O)O1)[C@]34O)O2 (tested in a mixture with another compound)	–	12.6 µM (active)
CC(C)N(C(=O)COc1nnc(C(F)(F)F)s1)c1ccc(F)cc1	inactive	–
Cc1[nH]c(=O)n(C(C)(C)C)c(=O)c1Cl	inactive	–
CNC(=O)Oc1ccccc1OC(C)C	inactive	–
C[C@H]1[C@H](c2ccc(Cl)cc2)SC(=O)N1C(=O)NC1CCCCC1	inactive	–
[2H]C1([2H])[n+]2ccccc2-c2cccc[n+]2C1([2H])[2H]	inactive	–

SMILES	outcome	AC50
C#CCN1C(=O)COc2cc(F)c(N3C(=O)C4=C(CCCC4)C3=O)cc21	inactive	–
ClC1C(Cl)C(Cl)C(Cl)C(Cl)C1Cl (stereo not given)	inactive	–
CCOc1nc(NC)nc(NC(=O)NS(=O)(=O)c2ccccc2C(=O)OC)n1	inactive	–
CCC(C)(C)C(=O)OC1=C(c2ccc(Cl)cc2Cl)C(=O)OC12CCCCC2	inactive	–
COP(=O)(OC)OC=C(Cl)Cl	inactive	–
N#CN	inactive	–
CCc1ccc(C(=O)NN(C(=O)c2cc(C)cc(C)c2)C(C)(C)C)cc1	inactive	–
Oc1cc(Cl)ccc1Oc1ccc(Cl)cc1Cl	inactive	–
CC(C)(C)C(O)C(Oc1ccc(Cl)cc1)n1cncn1 (stereo not given)	inactive	–
CCOC1Oc2ccc(OS(C)(=O)=O)cc2C1(C)C (stereo not given)	inactive	–
O=S(=O)(O)C(F)(F)C(F)(F)C(F)(F)C(F)(F)C(F)(F)C(F)(F)C(F)(F)C(F)(F)F	inactive	–
CCC(C)(NC(=O)c1cc(Cl)c(C)c(Cl)c1)C(=O)CCl (stereo not given)	inactive	–
CCS(=O)(=O)c1cccnc1S(=O)(=O)NC(=O)Nc1nc(OC)cc(OC)n1	inactive	–
Oc1ccc(Cl)cc1Cc1ccccc1	inactive	–
CC(C)OC(=O)Nc1cccc(Cl)c1	inactive	–
O=C(O)C(F)(F)C(F)(F)C(F)(F)C(F)(F)C(F)(F)C(F)(F)C(F)(F)F	inactive	–
COC(=O)c1ccccc1S(=O)(=O)NC(=O)N(C)c1nc(C)nc(OC)n1	inactive	–
O=C(Nc1ccccc1)Nc1cnns1	inactive	–
O=S1OCC2C(CO1)C1(Cl)C(Cl)=C(Cl)C2(Cl)C1(Cl)Cl (stereo not given)	inactive	–
CC(C)(C)C(O)/C(=C\c1ccc(Cl)cc1Cl)n1cncn1 (stereo not given)	inactive	–
